# Source: PubChem BioAssay AID588334 (Broad Institute, 2011)
# The campaign covered roughly 300,000 compounds. About 2,300 (0.77%) were called active. Many of the other results were omitted from the sample, so actives are more common in it than they were. Unmarked numbers belong to inactive results.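 Rule for the calls: active = mean activation of at least 80% with every replicate also reaching 80%; inconclusive = mean reaches 80% but some replicate falls short; inactive = the rest.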
# Assay: MITF-driven TRPM1 luciferase induction in melanoma cells – cell-based, SK-MEL-5, single point, primary screen (AID 588334);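 note: 0% = neutral control wells and 100% = parthenolide positive control wells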
# Settings: SK-MEL-5 TRPM1-promoter luciferase, 24 h; at 12.5 µM; hits give high values; % of positive control, neutral wells = 0
row,SMILES,activation
1,COc1ccc(-c2ccc3c(c2)C2CC3CCN2CCC#N)cc1 (stereo not given),0.239%
2,CC(=O)c1cnc(-c2ccccc2)s1,13.4%
3,CC(C)N(C(=O)[C@H]1C[C@H](CC(=O)NCCC2=CCCCC2)C(=O)N2CCc3c([nH]c4cc(CCC(=O)N(C)C)ccc34)[C@]12C)C(C)C,10.3%
4,Brc1ccc(-c2nnc(-c3ccccc3)o2)o1,48.3%
5,O=C(NN=Cc1ccccc1O)NN=Cc1ccccc1O,-21.8%
6,c1ccc2c(CSCc3nc4ccccc4[nH]3)cccc2c1,-9.4%
7,Cc1ccc(-c2cc(C(=O)N3CCc4ccccc4C3)no2)cc1,-5%
8,O=C(OCc1ccccc1F)c1ccc2c(c1)OCCO2,126% (active)
9,COc1ccc(C(=O)Nc2cc(S(=O)(=O)N3CCCC3)ccc2Cl)cc1,5.82%
10,Fc1cccc(Cl)c1CSc1ccc(-c2ccco2)nn1,93.7% (active)
11,Cc1nn2cc(-c3ccc(Cl)cc3)cnc2c1Br,132% (active)
12,COc1ccc([C@H]2CC(=O)C=C(c3ccc(C)cc3)C2)cc1,18.7%
13,Oc1cccc(/C=N/Nc2ccc(Cl)nn2)c1O,-6.43%
14,O=C(NCc1ccccc1)c1cccc(NC(=O)C2CCCCC2)c1,-5.07%
15,CCCN(C(=O)CSc1nnc(N)s1)c1c(N)n(Cc2ccccc2)c(=O)[nH]c1=O,-11.7%
16,COc1ccccc1N(CC(=O)Nc1c(C)n(C)n(-c2ccccc2)c1=O)S(=O)(=O)c1ccccc1,-1.77%
17,Cc1cc(OCc2cc(C(=O)NCc3cc(C(C)C)no3)no2)cc(C)c1Cl,84.2% (active)
18,CC(C)Cc1cc(C(=O)Nc2cc(Br)ccc2O)no1,42.2%
19,O=Cc1ccc(Oc2cccc(C(F)(F)F)c2)nc1,2.89%
20,COC(=O)Cc1[nH]n(-c2nc3ccccc3s2)c(=O)c1C(C)=Nc1ccc(OC)cc1,-94.9%

row,SMILES,activation
1,O=c1c2ccccc2nnn1CSc1nnnn1-c1ccccc1,87.9% (active)
2,CSCCC1NC(=O)N(CC(=O)Nc2cccc(S(=O)(=O)N3CCCCCC3)c2)C1=O (stereo not given),11.8%
3,O=C(COC(=O)c1ccco1)NCc1ccc(Cl)cc1,-14.2%
4,c1ccc(CSc2nnc(-c3ccco3)n2Cc2ccccc2)cc1,94.3% (active)
5,Nc1cc(=O)n(Cc2ccccc2)c(=O)n1Cc1ccccc1,-2.74%
6,COc1ccccc1-c1sc2ccccc2c1C#CC1(O)CCCCC1,5.32%
7,c1ccc(CCc2nc(-c3ccncc3)no2)cc1,57.8%
8,O=C(CN1CCN(c2ccccn2)CC1)N1CCc2ccccc21,19.8%
9,O=C(c1cccc(S(=O)(=O)N2CCCCCC2)c1)N1CCN(Cc2ccccc2)CC1,4.94%
10,Cc1nc2ccc(NC(=O)C(F)(F)F)cc2o1,-1.51%
11,CN(C)c1ccc(CSc2ccccc2)cc1,106% (active)
12,CN(CCc1ccccc1)C(=O)c1cccc(NC(=O)Cc2cccc(NC(=O)C3CCCN(C(=O)C4CCC4)C3)c2)c1 (stereo not given),-9.62%
13,COc1ccc(Nc2ncnc3sc(C)cc23)cc1,68.5%
14,CCCNC(=O)c1c(Cl)cnn1-c1ccc(C)cc1,69.7%
15,COC(=O)[C@@]1(C)[C@H]2C(=O)N(Cc3ccccc3)C(=O)[C@H]2[C@H]2CN=C(SCC3CC3)N21,-1.12%
16,O=C1C=C(NS(=O)(=O)c2ccccc2)C(=O)c2ccccc21,-65.5%
17,S=C(c1ccc(-c2ccccc2)o1)N1CCCCC1,99.8% (active)
18,CC(=O)c1ccc(NC(=O)CSc2nc3ccccc3c(=O)n2CCCN2CCOCC2)cc1,14.6%
19,Nc1cc2c(cc1Br)-c1ccc(F)cc1C2=O,7.07%
20,O=C1c2ccccc2C(=O)N1CCCCCCN1C(=O)c2ccccc2C1=O,-10.4%

row,SMILES,activation
1,CN(C)C(=O)CCc1ccc2c3c([nH]c2c1)[C@]1(CCc2ccccc2)[C@@H](C(=O)N2CCCCC2)C[C@H](CC(=O)NCCC2=CCCCC2)C(=O)N1CC3,-16.1%
2,CS(=O)(=O)N1CCc2cc(C(=O)Nc3ccccc3Br)ccc21,85.3% (active)
3,CN1CCOC1c1ccc(C2OCCN2C)cc1 (stereo not given),-9.68%
4,O=C(Nc1nc(-c2ccc(-c3ccccc3)cc2)cs1)c1cnccn1,1.68%
5,N#CCc1c[nH]c2ccc([N+](=O)[O-])cc12,11.4%
6,CC1CN(Cc2ccccc2)C(=S)NC1=O (stereo not given),3.25%
7,O=C(Nc1ccccc1)Oc1cccc2cccnc12,-34.4%
8,Cc1ccc2cc(/C=N/NC(=O)[C@@H]3CCCN3)c(Cl)nc2c1,19.1%
9,CC(=O)c1cccc(NC(=O)Nc2ccc(C)cc2)c1,104% (active)
10,O=[N+]([O-])c1ccc(NS(=O)(=O)c2ccccc2)c(Cl)c1,-5.26%
11,CC(C)(C)c1ccc(/C=C/C(=O)NCCCn2ccnc2)cc1,-9.17%
12,Cc1ccccc1C(=O)Nc1ccccc1Sc1ccccc1,-5.99%
13,CCCSc1ccc([C@H]2N[C@@](Cc3ccccc3)(C(=O)OC)[C@H]3C(=O)N(C)C(=O)[C@@H]23)cc1,1.47%
14,C=CCOC(=O)N1CCC2CC1c1cc(-c3ccc(OC)cc3)ccc12 (stereo not given),-2.99%
15,COc1ccc(-c2noc(CCCC(=O)NC3CCCC3)n2)cc1OC,4.98%
16,O=C(NCCSc1ccccc1)c1ccco1,61.4%
17,CC(=O)Nc1ccc(-c2csc(NC(=O)Nc3ccccc3)n2)cc1,-48.4%
18,O=C(O)c1ccc(N/N=C/c2ccc3ncccc3c2)cc1,-58.9%
19,COc1ccc(-c2nnc(-c3ccc4ccccc4c3)o2)cc1,93.8% (active)
20,O=C(CSc1ccc(-c2ccco2)nn1)Nc1cccc(F)c1,13.2%
